This is a sample that favours compounds with a hit; in the whole collection about 10% have one here.
GPT2 inhibitor = GPT2 alanine aminotransferase inhibition. Q8TD30. Recombinant GPT2, coupled pyruvate oxidase/HRP Amplex Red fluorescence. Potency, µM (highest dose often 57.7 µM), without a hit: at the highest dose activity change, negative = inhibition, actives largely listed as inhibitors. 100,000 tested, 0.25% active. AID 1671188; further: on the % scale 0 is the no-effect control and ±100 the full control effect; nearly all actives have a fitted effect of over 60% in size
Target sequence (Q8TD30 whole entry, looked up): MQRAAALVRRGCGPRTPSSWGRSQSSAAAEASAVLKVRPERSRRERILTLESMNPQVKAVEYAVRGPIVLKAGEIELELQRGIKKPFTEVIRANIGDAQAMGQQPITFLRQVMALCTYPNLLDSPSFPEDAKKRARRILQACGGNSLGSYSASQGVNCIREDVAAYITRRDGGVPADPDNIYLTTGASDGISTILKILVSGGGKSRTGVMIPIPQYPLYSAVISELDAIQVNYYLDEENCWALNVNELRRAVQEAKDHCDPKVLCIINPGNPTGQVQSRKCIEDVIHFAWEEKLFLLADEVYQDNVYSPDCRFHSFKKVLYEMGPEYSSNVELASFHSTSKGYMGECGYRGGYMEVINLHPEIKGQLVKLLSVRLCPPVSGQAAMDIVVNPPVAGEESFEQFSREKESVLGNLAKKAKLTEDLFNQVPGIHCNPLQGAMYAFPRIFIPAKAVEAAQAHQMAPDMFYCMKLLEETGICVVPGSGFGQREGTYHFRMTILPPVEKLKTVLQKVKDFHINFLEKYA
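Fluorescence read-out: pyruvate from GPT2 turnover coupled to pyruvate oxidase, HRP and Amplex Red (0.2mM ThPP, 0.2U/mL PO and HRP, 50uM Amplex final). Substrates 250uM a-KG, 2mM L-alanine; enzyme 10ng/uL; 30 min RT.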
NPR1 antag = blocks ANP-stimulated signaling of human Npr1 receptor. P16066. HEK293 hNpr1 GloSensor cGMP, ANP-stimulated luminescence. Potency, µM (titrated, usually from 46.3 µM), for inactives: top-dose activity change, negative = inhibition, actives largely listed as inhibitors. 76,000 tested, 1.6% active; calls by dose curve; further: on the % scale 0 is the no-effect control and ±100 the full control effect; nearly all actives have a fitted effect of over 60% in size
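Compound pre-incubated 30 min at room temperature on GloSensor-loaded HEK293 cells stably carrying hNpr1 and the pGS-40F cGMP biosensor. Stimulation uses hNppA at 0.1 nM final; luminescence is taken at baseline and 20 min post-agonist.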
NIH3T3 tox = cytotoxic compounds in NIH 3T3 cells | NIH 3T3 viability, CellTiter-Glo ATP luminescence, 48-72 h | Potency, µM (highest dose often 96.7 µM), for inactives: at the highest dose activity change, negative = cytotoxicity, hits mostly inhibitors | 94,000 tested, 4.3% active | AID 1345082; further: on the % scale 0 is the no-effect control and ±100 the full control effect; nearly all actives have a fitted effect of over 55% in size
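Viability of NIH 3T3 cells after 48 or 72 hr compound treatment at 37 °C was assessed by CellTiter-Glo, with luminescence imaged following a 10 min room-temperature step.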
HEK cytotox = cytotoxic compounds in HEK 293 cells. 94,000 tested, 6.6% active. HEK 293 viability, ATP luminescence (CellTiter-Glo), 48-72 h. Potency, µM (titrated, usually from 115 µM), for inactives: at the highest dose activity change, negative = cytotoxicity, hits mostly inhibitors; further: on the % scale 0 is the no-effect control and ±100 the full control effect; nearly all actives have a fitted effect of over 60% in size
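HEK 293 cells at 250 cells/well were exposed to compounds by pintool transfer for 48 or 72 hr at 37 degree Celsius, 5% CO2. Viability was read as ATP-coupled luminescence with CellTiter-Glo after 10 min at room temperature.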
Luciferase inh = Photinus pyralis luciferase inhibition; P08659; purified P. pyralis luciferase, luminescence, biochemical; Potency, µM (titrated, usually from 115 µM), most hits filed as inhibitors; 76,000 tested, 2.5% active; AID 1347043; further: on the % scale 0 is the no-effect control and ±100 the full control effect; nearly all actives have a fitted effect of over 65% in size
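Purified 10nM P. pyralis luciferase with 10uM D-luciferin and 10uM ATP in 50mM Tris acetate pH 7.5, 10mM Mg acetate, 0.01% Tween-20, 0.05% BSA. qHTS titration; luminescence read by CCD imager.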
Npr1 antag conf = hNpr1 antagonism, confirmation assay; Potency, µM (series often up to 57.6 µM), for inactives: top-dose activity change, negative = inhibition, usual class: inhibitors; HEK293 hNpr1 cGMP GloSensor luminescence, ANP-stimulated; 1,400 tested, 76% active; shares compounds with NPR1 antag; calls by dose curve; further: nearly all actives have a fitted effect of over 70% in size
NPR2 antag = antagonizes human Npr2, subtype selectivity check; AID 1347046; HEK293 hNpr2 GloSensor cGMP luminescence, CNP-stimulated; shares compounds with NPR1 antag; Potency, µM (titrated, usually from 57.6 µM), inactives show at the top dose activity change, negative = inhibition, most hits filed as inhibitors; 1,400 tested, 67% active; calls by dose curve; further: nearly all actives have a fitted effect of over 70% in size
FLuc inh counter = counter-screen for Npr1 antagonists: firefly luciferase inhibitors; 1,400 tested, 0.7% active; Potency, µM (highest dose often 57.6 µM), for the others: at the highest dose activity change, negative = inhibition, usual class: inhibitors; purified FLuc enzyme, luminescence, Km substrate; shares compounds with NPR1 antag; AID 1347047; further: 0% is about no effect
GloSensor cGMP = counter-screen for Npr1 antagonists: GloSensor control cell line; shares compounds with NPR1 antag; HEK293 GloSensor cGMP, SNP-stimulated, luminescence; Potency, µM (series often up to 57.6 µM), without a hit: at the highest dose activity change, negative = inhibition, usual class: inhibitors; 1,400 tested, 69% active; calls by dose curve; further: on the % scale 0 is the no-effect control and ±100 the full control effect; nearly all actives have a fitted effect of over 70% in size
Numbers without * were called inactive; i = inactive; ? = inconclusive; . = no result shown; [ ] = dose if it differs, or a comment. Unless noted, the call rests on the fitted dose curve; in most records, active means well fitted curve in the direction sought with a large enough effect; inconclusive means small, poorly fitted or top-dose-only effect, or another doubt; inactive means no such curve, though single readings can be large; an effect the other way counts as inactive or inconclusive. Potency means the concentration at half of the fitted maximal effect.

SMILES | GPT2 inhibitor | NPR1 antag | NIH3T3 tox | HEK cytotox | Luciferase inh | Npr1 antag conf | NPR2 antag | FLuc inh counter | GloSensor cGMP
O=C1CC2(CCN(CC3CC3)CC2)Oc2ccccc2N1c1ccccc1 | i | 1% | ? | -28% | i | . | . | . | .
COc1ccc(C(=O)N2CCN(C(=O)c3nnn4c3COC(c3ccc(F)cc3)C4)CC2)cc1 (stereo not drawn) | -5% | -16% | ? | ? | i | . | . | . | .
COc1ccc(C2Cn3nnc(C(=O)N4CCN(C(=O)Cc5ccccc5C)CC4)c3CO2)cc1 (stereo not drawn) | i | ? | -13% | ? | i | 22µM* | 22µM* | -2% | 24µM*
COc1cccc(CNC(=O)c2ccc3nnc(-c4cc(C(F)(F)F)cc(C(F)(F)F)c4)n3c2)c1 | -9% | . | ? | ? | . | . | . | . | .
O=C(NCCN1CCCCC1)C1(CCO)CCN(Cc2ccccc2)C1 (stereo not drawn) | -15% | 4% | -27% | 5% | i | . | . | . | .
COc1ccccc1NC(=O)N1CC[C@H](c2nnc(-c3ccc(C)cc3)o2)C1 | -10%[88.5 µM] | -1%[70.6 µM] | -20%[174 µM] | ? | ? | . | . | . | .
COc1cccc(-c2cc3c(=O)n(CCNC(=O)c4cccc5[nH]ccc45)ccn3n2)c1 | i | ? | ? | ? | ? | . | . | . | .
O=C(Nc1cc(F)ccc1Cl)c1cc2n(n1)CC(c1ccc3c(c1)OCO3)OC2 (stereo not drawn) | i | 2% | -20% | ? | ? | . | . | . | .
CCOc1ccc(C(=O)N2CCC(Cc3nc(-c4ccc(F)cc4)no3)CC2)cc1OCC | -3% | 4µM* | 40µM* | ? | i | 3.9µM* | 6.1µM* | 2% | 4.8µM*
COc1ccc(C(C)NC(=O)C2CCN(c3cc(C(F)(F)F)ncn3)CC2)cc1 (stereo not drawn) | i | 16µM* | ? | ? | i | 24µM* | 27µM* | 2% | 22µM*
CC(C)c1ccc(CN2CC[C@@H]3OCC(=O)N(C(C)C)[C@H]3CC2)cc1 | -9%[88.5 µM] | 8.9µM* | ? | ? | i | 7.9µM* | 11µM* | 0%[86.2 µM] | 6.3µM*
Cn1c(CNC(=O)CN2C(=O)C3(CCCCC3)C2c2ccccc2)nc2ccccc21 (stereo not drawn) | 2% | . | ? | ? | . | . | . | . | .
Cc1nn(Cc2ccccc2)c(C)c1[C@@H]1C=C[C@@H](NC(=O)c2ccc3c(c2)OCO3)C1 | -29%[88.5 µM] | 32µM* | ? | 28µM* | i | 35µM* | 35µM* | -13%[86.2 µM] | 35µM*
CC1=C[C@@H](CN(C)CCc2ccccn2)[C@H](C(C)C)C[C@H]1Cc1nnc(-c2ccccc2)o1 | 2% | -19% | ? | ? | i | . | . | . | .
O=C(c1ccccn1)N1CCC(CCOc2ccccc2F)C1 (stereo not drawn) | i | -3% | ? | -26% | i | . | . | . | .
COc1ccc(C2Cn3nnc(C(=O)N4CCN(C(=O)c5sccc5C)CC4)c3CO2)cc1 (stereo not drawn) | i | ? | -8% | ? | i | 22µM* | 27µM* | 1% | 22µM*
O=c1[nH]c(C2CCN(CC3CCCC3)CC2)nc2ccc(F)cc12 | 3% | 11% | -4% | -14% | i | . | . | . | .
Cc1ccc(Cl)cc1N1CCN(c2cc(C3CC(O)C3)ncn2)CC1 (stereo not drawn) | 5% | 8.9µM* | ? | 28µM* | i | 19µM* | 19µM* | -2% | 14µM*
O=c1[nH]c2ccccc2n1C1CCN(c2nccc(-c3cccnc3)n2)CC1 | -5% | 11µM* | 32µM* | 14µM* | i | 22µM* | 24µM* | 1% | 19µM*
O=C(N1CCCN(c2cc(-c3ccc(Cl)cc3)[nH]n2)CC1)C1(c2ccccc2)CC1 | ? | ? | 35µM* | 40µM* | i | 19µM* | 19µM* | 4% | 17µM*
CC(=O)Nc1ccccc1-c1c(C)nn2c1N(C(=O)c1ccc(Oc3ccccc3)cc1)CCC2 | ? | 11µM* | ? | ? | i | 19µM* | 17µM* | 1% | 17µM*
Cc1ccc2c(n1)OC(COc1ccccc1)CN(Cc1cccs1)C2=O (stereo not drawn) | i | . | ? | ? | . | . | . | . | .
O=C(NCCc1cccnc1)c1cc2n(n1)CC(c1ccc(Br)cc1)OC2 (stereo not drawn) | i | 11µM* | ? | 40µM* | i | 19µM* | 19µM* | 0% | 12µM*
Cc1ccsc1C(=O)NC1CCCN(c2cc(-c3ccc(F)cc3)[nH]n2)C1 (stereo not drawn) | i | -29% | ? | ? | ? | . | . | . | .
Cc1cc(Cl)ccc1-c1ccc(CNC2CN(C(=O)OC(C)(C)C)C2)cc1 | 1% | . | ? | ? | . | 22µM* | 22µM* | -1% | 19µM*
SMILES | GPT2 inhibitor | NPR1 antag | NIH3T3 tox | HEK cytotox | Luciferase inh | Npr1 antag conf | NPR2 antag | FLuc inh counter | GloSensor cGMP
O=C(c1ccc(OC(F)(F)F)cc1)N1CCN(c2cc(-c3ccc(Cl)cc3)[nH]n2)CC1 | -13% | 11µM* | 18µM* | 32µM* | i | 19µM* | 22µM* | 3% | 19µM*
O=C(C1CCN(c2ccnc3ccnn23)CC1)N1CCCCC1 | -10%[88.5 µM] | . | ? | ? | . | . | . | . | .
COc1ccc(C(=O)N2CCCN(c3cc(-c4ccc(Br)cc4)[nH]n3)CC2)cc1F | ? | 11µM* | 22µM* | 40µM* | i | 22µM* | 19µM* | -3% | 15µM*
COc1cccc(CNC(=O)c2ccc3nc(-c4ccccn4)oc3c2)c1 | -23% | . | ? | ? | . | . | . | . | .
COc1ccc(OC)c(CN2C[C@H]3[C@H](C2)[S+](=O)([O-])C(C)(C)C(=O)N3CCOc2ccccc2)c1 | 1% | 3% | ? | ? | i | . | . | . | .
Cc1cccc(CNC(=O)c2csc(N3CCN(c4ccccc4)CC3)n2)c1 | -4% | 13µM* | ? | 40µM* | i | 24µM* | 24µM* | -1% | 22µM*
Cc1n[nH]c(C)c1Cc1ccc(C(=O)N2CCC(CCOc3ccc(F)cc3)C2)o1 (stereo not drawn) | i | 16µM* | 35µM* | 22µM* | i | 24µM* | 24µM* | 7% | 22µM*

High-throughput results (PubChem BioAssay)
